The campaign covered roughly 58,000 compounds. About 3,400 (5.9%) were called active. Many of the other results were omitted from the sample, so actives are more common in it than they were. Unmarked numbers belong to inactive results.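 How the source made its calls: active means luminescence count or its row- and column-corrected plate score outside the 99.7% band of the plate's sample wells, on either side; inactive means the rest.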
molecular target: D(1A) dopamine receptor (Homo sapiens) (UniProt P21728); assay: D1 CRE-luciferase signal change, two-sided – cell-based, HEK293 D1, dopamine EC30, D1 allosteric modulator project, primary screen (AID 641); conditions: dopamine EC30 potentiation, at 10 µM, actives deviate in either direction
Sequence (P21728 whole entry, looked up): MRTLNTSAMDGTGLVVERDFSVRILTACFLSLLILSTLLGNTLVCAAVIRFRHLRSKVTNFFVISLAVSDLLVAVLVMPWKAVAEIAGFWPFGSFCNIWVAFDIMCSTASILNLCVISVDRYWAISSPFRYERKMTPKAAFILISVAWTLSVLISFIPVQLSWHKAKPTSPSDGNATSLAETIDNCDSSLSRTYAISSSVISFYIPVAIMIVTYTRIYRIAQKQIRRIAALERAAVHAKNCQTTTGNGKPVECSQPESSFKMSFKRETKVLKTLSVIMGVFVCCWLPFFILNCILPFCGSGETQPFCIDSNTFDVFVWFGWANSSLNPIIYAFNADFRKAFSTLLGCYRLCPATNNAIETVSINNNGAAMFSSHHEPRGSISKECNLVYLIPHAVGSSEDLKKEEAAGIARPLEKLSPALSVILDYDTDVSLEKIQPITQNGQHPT

Row | Structure (SMILES) | B-score
1 | CCNC(=O)CCc1nc(-c2ccc(C(C)(C)C)cc2)no1 | -0.735
2 | Cn1c(Cc2csc(N)n2)nnc1SC/C=C/c1ccccc1 | 0.477
3 | CC1Cc2ccccc2N1C(=O)Cn1cnc2ccccc2c1=O (configuration not stated) | -0.115
4 | Cc1nc(SC(C)C)[nH]c(=O)c1Cc1ccccc1 | 0.348
5 | Cc1ccc(C)c(S(=O)(=O)n2cnc3ccccc32)c1 | 0.135
6 | Cc1ccc2nc(NCCCNC(=O)c3cnccn3)c(C#N)cc2c1 | 0.787
7 | Cc1nc(Nc2ccc3c(c2)OCCO3)c2nnn(Cc3ccccc3Cl)c2n1 | -2.58
8 | O=C(CSc1nnnn1C1CCCC1)Nc1ccc2c(c1)OCCO2 | -0.309
9 | O=P(O)(CN1CCCCC1)CN1CCCCC1 | -0.0507
10 | CC(C)(C)Nc1c(N)c(=O)oc2ccccc12 | -1.25
11 | COC(=O)C1C(=O)c2c([nH]c(C(=O)OCCSC)c2C)CC1C (configuration not stated) | 0.0229
12 | COc1cc(N=Cc2c(O)[nH]c3ccccc23)cc(OC)c1OC | -1.15
13 | Cc1nnc(SCC(=O)NCCOc2ccc(Cl)cc2)n1-c1ccccc1 | 0.122
14 | O=C1C(C=NCC2CCCO2)=C(O)c2ccccc21 (configuration not stated) | -0.132
15 | Cc1ccc2c(c1)N(CC(=O)N1CCCc3ccccc31)C(=O)C(C)O2 (configuration not stated) | 1.2
16 | FC(F)Oc1ccccc1C1CC(c2ccc(Br)s2)Nc2ncnn21 (configuration not stated) | 0.0618
17 | CC1C(c2ccccc2)=[N+]([O-])C2(CCCC2)N1O (configuration not stated) | 0.0193
18 | CCOC(=O)c1c(NC(=O)CSc2nnc(CN3CCOCC3)n2C)sc2c1CCCC2 | 6.03 (active)
19 | CC(=O)N1CCc2cc(S(=O)(=O)Nc3ccccc3N3CCN(C)CC3)ccc21 | -0.699
20 | CC(C)c1cc(C(=O)O)on1 | 3.98 (active)
21 | CN=C1SC(C(=O)O)CC(=O)N1C (configuration not stated) | -0.346
22 | COc1ncnc2sc3c(c12)CCCC3 | 5.43 (active)
23 | CCOc1ccc2nc(NCCNS(=O)(=O)c3ccccc3)c(C#N)cc2c1 | 0.768
24 | O=C(NCCCNCc1ccccc1)c1ccc(/C=N/O)nc1 | -0.581
25 | CCCC(=O)C1=C(N(C)c2ccccc2)CC(C)(C)C(C(=O)OC)C1=O (configuration not stated) | 0.78
26 | COC(=O)C1=C(C)NC(=O)NC1/C=C/c1ccccc1 (configuration not stated) | 0.394

Row | Structure (SMILES) | B-score
27 | Oc1ccc(-c2csc(Nc3cccnc3)n2)cc1 | 6.13 (active)
28 | CCCCSc1nc2c(c(=O)n1CC)SC(C)C2 (configuration not stated) | 9.06 (active)
29 | CCOc1cc(C(=S)N2CCOCC2)ccc1O | 0.0105
30 | Cn1c(-c2ccco2)nc2cc3ccccc3cc21 | -4.84 (active)
31 | CCc1ccc(-c2nnn(Cc3nn[nH]n3)n2)cc1 | -0.837
32 | CC1(C)CC(=O)NC=C(c2ccccc2)C1 | -0.105
33 | COc1cccc(NC(=O)Nc2nnc(N3CCCCC3C)s2)c1 (configuration not stated) | -0.931
34 | COCCCn1c(CCC(=O)O)ccc1-c1ccc(F)cc1 | 0.034
35 | COc1cc2[nH]c(=S)n(Cc3ccc(C)o3)c(=O)c2cc1OC | 2.05
36 | CC(=O)Nc1ccc(N2CCOCC2)c(C(=O)Nc2cccc(C)c2)c1 | -0.395
37 | O=C(COc1ccccc1Cl)Nn1cnnc1 | -0.264
38 | Cn1c(=O)c2cn(-c3cccc4ccccc34)cc2n(C)c1=O | 3.56 (active)
39 | CCc1nc2ccccc2n(CCOCCOCCn2c(=O)c(CC)nc3ccccc32)c1=O | 2.08
40 | CN(C)c1cc(N)c2ccccc2n1 (tested in a mixture with another compound) | -2.66
41 | COc1ccc(CCNC(=O)CSc2nnc(-c3cccc(F)c3)o2)cc1OC | 0.506
42 | COc1nc(NCc2ccc(Cl)cc2)nc(OC)n1 | 6.81 (active)
43 | CCc1cc(=O)oc2cc(OCC(=O)N3CCCc4ccccc43)ccc12 | 8.41 (active)
44 | O=C(O)C1CC(=O)N(Cc2cccnc2)C1 (configuration not stated) | -0.0843
45 | COC(=O)c1ccc(/C=N\n2c(C)nnc2C)cc1 | -1.78
46 | COc1ccc(-n2nnc3c(=O)n(CC(=O)OCc4ccccc4)cnc32)cc1 | -0.218
47 | CC1=C2C(=O)OC(c3ccoc3)C2(C)CCC1 (configuration not stated) | -0.874
48 | Cc1nc2ccccc2c2oc(C(=O)NCC3CCCO3)cc12 (configuration not stated) | 1.81
49 | COc1ccc(NC(=O)C2CCCN(S(=O)(=O)c3cccc4cccnc34)C2)cc1 (configuration not stated) | -1.11
50 | CCn1c(SCCC(C)C)nnc1-c1c[nH]c2ccccc12 | -1.04
51 | COc1cccc(-c2nnc(NC(=O)c3ccc(S(=O)(=O)N(CC(C)C)CC(C)C)cc3)o2)c1 | -2.79 (active)
52 | O=C(O)CSCc1nc2ccccc2s1 | -0.539

Row | Structure (SMILES) | B-score
53 | O=c1cc(CSc2ccccn2)nc(N2CCN(c3ccccc3)CC2)[nH]1 | 0.00444
54 | CCOc1cccc(-n2nnnc2-c2ccc(OC)cc2)c1 | 4.33 (active)
55 | CC1(C)CC(=O)C(C=NCc2cccnc2)=C(O)C1 | 1.34
56 | COC(=O)c1sc(NC(=O)c2ccc(OC)cc2OC)nc1C | -2.64 (active)
57 | CC(=O)Nc1ccc(S(=O)(=O)N2CCCC2C(=O)O)cc1 (configuration not stated) | -0.232
58 | c1ccc(CCC2=NCCn3cccc32)cc1 | -0.434
59 | CN(CCCC(=O)Nc1nccs1)S(=O)(=O)c1ccc(Cl)cc1 | 0.49
60 | Fc1ccc2[nH]c3c(N4CCSCC4)ncnc3c2c1 | -5.42 (active)
61 | COc1ccc(CCNC(=O)C2CCN(c3nn4c(=O)cc(C)nc4s3)CC2)cc1OC | -0.543
62 | COc1ccc(-c2noc(COc3ccc(Cl)c(C)c3)n2)cc1 | -0.505
63 | O=C(NCc1ccc2c(c1)OCO2)C1CCCN(S(=O)(=O)c2cccs2)C1 (configuration not stated) | -0.0139
64 | CCCc1nc(N)nc2c1C(=O)CC(C)(C)C2 | 14.2 (active)
65 | O=C(c1ccco1)N1CCN(c2cccc(Cl)c2)CC1 | -0.482
66 | O=C(O)[C@@H]1CCCN1c1ncnc2sc3c(c12)CCC3 | -0.0144
67 | O=C(Cn1cnc2c(nnn2-c2ccccc2)c1=O)N1CCC(Cc2ccccc2)CC1 | -0.43
68 | Cc1ccc(S(=O)(=O)C(C#N)c2nc3ccccc3nc2N2CCCC2)cc1C (configuration not stated) | 0.792
69 | CCC(=NC1CC(C)(C)NC(C)(C)C1)C1=C(O)CC(C)(C)CC1=O | -0.239
70 | COc1ccc(OC)c(NC(=O)Cn2c(=O)oc3ccccc32)c1 | 0.945
71 | COc1ccc(OC)c2sc(NC(=O)C3COc4ccccc4O3)nc12 (configuration not stated) | 1.13
72 | CCc1nc(Nc2ccc3nccnc3c2)c2oc3ccccc3c2n1 | -1.78
73 | Cn1c(SCc2c(F)cccc2Cl)nnc1-c1cnccn1 | -0.043
74 | CCN1CCCC1CNc1ncnc2c1[nH]c1ccc(F)cc12 (configuration not stated) | -0.311
75 | CCOc1ccc(Nc2oc(Cc3ccccc3)nc2C#N)cc1 | 3.11 (active)
76 | OC(COc1cccc(OCC(O)CN2CCCC2)c1)CN1CCCC1 (configuration not stated) | -0.368
77 | O=C(C1=C(O)C(=O)N(c2ncccn2)C1c1cccs1)c1ccco1 (configuration not stated) | -0.746
78 | O=S(=O)(NCCNS(=O)(=O)c1ccccc1)c1ccccc1 | 0.231

Row | Structure (SMILES) | B-score
79 | Cc1nc(N2CCN(c3ncccn3)CC2)c2oc3ccccc3c2n1 | 3.11
80 | Cc1noc(C)c1S(=O)(=O)N(CC(=O)NCc1ccc(Cl)cc1)c1ccc2c(c1)OCO2 | 0.0431
81 | O=C(Oc1ccccc1)c1ccc2nccnc2c1 | 0.299
82 | CCOC(=O)/C=c1\s/c(=C\c2ccccc2OC)c(=O)n1CC(=O)N1CCOCC1 | 4.29 (active)
83 | CCCc1[nH]nc2c1C(C1CC=CCC1)C(C#N)=C(N)O2 (configuration not stated) | -0.104
84 | CCCOC(=O)CC1C(=O)NCCN1Cc1ccc(F)cc1 (configuration not stated) | -0.0757
85 | N#Cc1c(N)sc2c1CCN(C(=O)OCc1ccccc1)C2 | 5.84 (active)
86 | CCSc1nc2c(c(=O)[nH]1)C(c1cccnc1)C(C(=O)OC(C)C)=C(C)N2 (configuration not stated) | 0.843
87 | COc1cc(NS(=O)(=O)c2ccccc2)ccc1-n1nc(C)cc1C | -0.763
88 | CCc1ccc(N(CC)c2ncnc3nc[nH]c23)cc1 | -4
89 | O=C(NCc1ccccn1)c1ccc2nc(-c3ccco3)c(-c3ccco3)nc2c1 | 7.64 (active)
90 | CCOC(=O)NC(C(F)(F)F)(C(F)(F)F)P(=O)(c1ccccc1)c1ccccc1 | -0.00139
91 | COC(=O)C(C)Sc1nc2c(c(=O)n(C)c(=O)n2C)n1Cc1cccc(C)c1 (configuration not stated) | 0.892
92 | O=C(CCN1C(=O)COc2ccccc21)NCCCN1CCN(c2ccc(F)cc2)CC1 | -2.68 (active)
93 | CCOc1ccc(N2C(=O)CC(N(O)c3ccccc3)C2=O)cc1 (configuration not stated) | 0.305
94 | COc1ccc(S(=O)(=O)N(C)CC(=O)Nc2ccc3c(c2)OCCO3)cc1OC | 3.86 (active)
95 | O=C(CN1CCN(CC(=O)Nc2ccc3c(c2)OCO3)CC1)Nc1ccc(F)cc1 | -0.0409
96 | CCCN1CCN(CCCNC(=O)CN2C(=O)COc3ccccc32)CC1 | -0.525
97 | CC1(C)CC(=O)C=C(NCc2ccncc2)C1 | 0.0608
98 | Cc1ccc2nc3n(c(=O)c2c1)CCC3 | -0.684
99 | CCOc1cccc(=O)c2c(C)n(CC3CCCO3)c(C)c12 (configuration not stated) | 0.961
100 | Cc1ccc(C2c3c(oc4ccc(C)cc4c3=O)C(=O)N2CCCN2CCOCC2)cc1 (configuration not stated) | 1.68
101 | Cc1ccc(C(=O)NCCNS(=O)(=O)c2ccccc2)cc1 | -0.839
102 | Cc1onc(-c2ccccc2)c1C(=O)N1CCOCC1 | -1.43
